In PMC5540273 (PLoS ONE, 2017):

tested on: CSNK1E; settings: concentration: 1 μM, replicates: in singlicate; n = 1
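Note: KINOMEscan kinase panel screen.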

Row | Structure (SMILES) | %Inh [%]
1 | CCc1nc(-c2cccc(C)c2)c(-c2ccncc2)s1 | 70
2 | COc1cc(OC)cc(-c2cc3cnc(N)nc3nc2NC(=O)NC(C)(C)C)c1 | 0
3 | Nc1ncnc2c1ncn2-c1cccc(F)c1 [SKF-97560] | 0
4 | COc1cc2ncn(-c3cc(OCc4ccncc4)c(C(N)=O)s3)c2cc1OC [GSK336313] | 29
5 | Fc1cccc(CSc2nnc(-c3ccc4c(c3)CCO4)o2)c1 | 0
6 | CCC(=O)c1c(-c2ccccc2)c2cc(Cl)ccc2c(=O)n1Cc1cc(S(C)(=O)=O)n(CCC(C)(C)O)n1 | 0
7 | CCn1c(-c2ccoc2)nc2cnccc21 [SB-733887] | 3
8 | CCc1ccc(-c2ccc3c(c2)-c2nn(C)cc2S(=O)(=O)N3C)cc1 | 0
9 | COc1ccc(-c2coc3ccc(-c4nnc(SCc5cccc(C#N)c5)o4)cc23)cc1 | 5
10 | COC(=O)c1c(-c2ccccc2)c2cc(C)ccc2c(=O)n1Cc1ccccc1 | 0
11 | Cl.NS(=O)(=O)c1cccc(Nc2cc(-c3ccc(F)cc3)n[nH]2)c1 [GW824645] | 19
12 | COC(=O)c1c(-c2ccccc2)c2cc(Br)ccc2c(=O)n1Cc1ccc(NC(=O)CCC(=O)O)cc1 | 0
13 | COc1ccc(CNC(=O)NC2CCN(c3ccnc(Nc4ccc(F)cc4)n3)C2)cc1 (stereo not shown) [GSK1379706] | 15
14 | CCS(=O)(=O)c1ccc(OC)c(Nc2ncc(-c3ccc(F)cc3)o2)c1.Cl [GW591947] | 40
15 | Cc1nn2c(=O)cc(N3CCOCC3)nc2n1Cc1cccc(Cl)c1Cl [GSK2342769] | 22
16 | CCS(=O)c1ccc(-c2coc3ccc(-c4nnc(C)o4)cc23)cc1 (stereo not shown) | 0
17 | COc1cc(Nc2nccc(N3CCC(NC(=O)C(C)c4ccc(Cl)cc4)C3)n2)cc(OC)c1OC (stereo not shown) [GSK1379757] | 18
18 | COc1cc2ncn(-c3cc(OCc4ccncc4Br)c(C(N)=O)s3)c2cc1OC [GW854278] | 0
19 | Cl.c1ccc(Cn2cnc3cc(Nc4ncnc5ccccc45)ccc32)cc1 [GW272142] | 42

Row | Structure (SMILES) | %Inh [%]
20 | CCC(=O)c1c(-c2ccccc2)c2cc(Cl)ccc2c(=O)n1Cc1cc(C(=O)NC2CC2)n(C)n1 | 0
21 | Nc1nccc2scc(-c3ccc4c(c3)CCN4C(=O)Cc3ccccc3)c12 [GSK2576924] | 6
22 | COc1ccc(-c2cc3c(C)nc(N)nc3n([C@H]3CC[C@H](O)CC3)c2=O)cn1 | 0
23 | Nc1nc(-c2ccccc2F)c(-c2ccnc3ccccc23)s1 [GW560459] | 51
24 | COc1cccc(C2=C(N(C)c3ccccc3)C(=O)NC2=O)c1 [SB-334865] | 2
25 | CCn1c(-c2nonc2N)nc2ccccc21 [SB-693162/GW549034] | 0
26 | COc1cc2nccc(Nc3ccc(OCc4ccc(NC(C)=O)cc4)cc3)c2cc1OC.Cl [GW440135] | 16
27 | Cc1ccc(Oc2ccc(Nc3ncnc4cc[nH]c34)cc2C)cn1 | 0
28 | O=C(Nc1n[nH]c2cc(-c3ccccc3F)ccc12)C1CC1 [SB-733371] | 14
29 | O=C1NC(=O)C(c2ccccc2)=C1Nc1cccc(O)c1 [SB-390534] | 16
30 | COc1ccc(-c2cc3c(C)nc(N)nc3n([C@H]3CC[C@H](OCCO)CC3)c2=O)cn1 | 4
31 | Cn1c(=O)c(F)c(Nc2ccc(I)cc2F)c2c(=O)n(OC[C@H](O)CO)cnc21 | 25
32 | Nc1n[nH]c2ncc(-c3ccccc3)cc12 [SB-517081] | 15
33 | CCC(=O)c1c(-c2ccccc2)c2cc(Cl)ccc2c(=O)n1Cc1cc(S(C)(=O)=O)n(CC(N)=O)n1 | 0
34 | Nc1ncnc2c1ncn2-c1ccc(Cl)cc1 [AH2635] | 46
35 | Cc1nnc(-c2ccc3ncn(-c4ccc(S(C)=O)cc4)c3c2)o1 (stereo not shown) | 8
36 | COc1cc2ncn(-c3cc(OCc4ccc(S(C)(=O)=O)cc4)c(C(N)=O)s3)c2cc1OC [GW869979] | 13
37 | CCC(=O)c1c(-c2ccccc2)c2cc(Cl)ccc2c(=O)n1Cc1ccc(C(=O)O)cc1 | 0
